According to the supplement of paper PMC13094657:
± gives the standard deviation of the averaged measurements.

Key:
MDA-MB-231 [1] = assay: cell viability relative to vehicle unstimulated control (fraction); higher = more viable cells; details: pre-treatment time: 18 h then 24 h IFNg/TNF
MDA-MB-231 [2] = assay: kynurenine production, fold change vs DMSO IFNg/TNF control; higher = more kynurenine produced (less inhibition); details: pre-treatment time: 18 h then 24 h IFNg/TNF
How it was run: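 MDA-MB-231 cells (7 × 10^4/well, 96-well plates, seeded 24 h earlier) were pre-treated 18 h with each natural product in 0.1% DMSO, then stimulated 24 h with IFNγ (1 U/ml) and TNF (6.25 ng/ml) at 37°C. Supernatant kynurenine was read at 492 nm after trichloroacetic acid and p-dimethylaminobenzaldehyde treatment, against 0–100 μM standards. Kynurenine production is the fold change over cytokine-stimulated vehicle wells on the same plate, averaged over duplicate plates in the first screening round.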
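Wherever cell viability relative to vehicle unstimulated control is given: viability of the cells left after supernatant collection, read with Deep Blue dye added for 4 h, as absorbance at 570 nm minus 600 nm.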

| SMILES | cell viability (MDA-MB-231 [1]) | kynurenine production (MDA-MB-231 [2]) |
| --- | --- | --- |
| CN1[C@@H]2CC[C@H]1C[C@H](O)C2 [Pseudotropine] (compound dose: 10 uM) | 1.052 ± 0.0024 | 1.14 ± 0.4 |
| COc1cc(C2OCC3C(c4cc(OC)c(O[C@@H]5O[C@H](CO)[C@@H](O)[C@H](O)[C@H]5O)c(OC)c4)OCC23)cc(OC)c1O[C@H]1O[C@@H](CO)[C@H](O)[C@@H](O)[C@@H]1O (stereo partly specified) [Eleutheroside E] (compound dose: 10 uM) | 0.947 ± 0.033 | 0.784 ± 0.071 |
| C=C[C@H]1[C@H](O[C@@H]2O[C@H](CO)[C@@H](O)[C@H](O)[C@H]2O)OC=C2C(=O)OCC[C@H]21 [Sweroside] (compound dose: 10 uM) | 0.996 ± 0.063 | 0.832 ± 0.17 |
